# Laboratory results as given in PubChem BioAssay AID1851 (National Center for Advancing Translational Sciences (NCATS), 2009).
# About 5,800 (36%) of roughly 16,000 compounds were called active. Not shown: some 23% with an inconclusive outcome. Calls come from the whole dose curve; as a rule, active = well fitted curve in the direction sought with a large enough effect; inconclusive = small, poorly fitted or top-dose-only effect, or effect the other way; inactive = no such curve, though single readings can be large or run the other way. This is one part of the list.
# Target: Cytochrome P450 2C19 (Homo sapiens) (UniProt P33261)
# Sequence (P33261 whole entry, looked up): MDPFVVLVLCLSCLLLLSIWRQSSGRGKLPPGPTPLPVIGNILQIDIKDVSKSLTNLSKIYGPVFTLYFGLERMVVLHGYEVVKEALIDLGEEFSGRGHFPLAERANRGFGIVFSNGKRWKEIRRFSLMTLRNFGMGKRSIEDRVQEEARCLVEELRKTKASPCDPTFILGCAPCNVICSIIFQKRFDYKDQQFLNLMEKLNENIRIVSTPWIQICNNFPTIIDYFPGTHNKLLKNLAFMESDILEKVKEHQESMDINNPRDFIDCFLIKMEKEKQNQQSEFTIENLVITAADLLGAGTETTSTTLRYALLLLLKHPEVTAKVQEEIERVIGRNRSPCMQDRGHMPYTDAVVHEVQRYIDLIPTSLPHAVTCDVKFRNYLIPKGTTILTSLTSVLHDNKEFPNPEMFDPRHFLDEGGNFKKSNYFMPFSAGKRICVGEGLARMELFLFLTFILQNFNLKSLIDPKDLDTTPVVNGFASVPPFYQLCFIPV
# Experiment: Cytochrome panel assay with activity outcomes
# Settings: recombinant CYP, pro-luciferin dealkylation, luminescence, p450-cyp2c19; series mostly up to 57.1 µM
# % is set by controls: 0 for no effect and ±100 for the full control effect.
SMILES,AC50,"activity, negative = inhibition"
S=P(C1CCCCC1)(C1CCCCC1)[C@H](c1cccnc1)N1CCCC1,1.26 µM (active),
O=C(c1ccccc1)[C@H]1[C@H](c2ccccc2[N+](=O)[O-])N1C1CCCCC1 (stereo partly specified),,-82.8% [at 11.4 µM] (inactive)
C1CCc2nnnn2CC1,inactive,
CC(C)CCn1c(N)c(C(=O)NCc2cccs2)c2nc3ccccc3nc21,2.51 µM (active),
N[C@@H](Cc1ccccc1)P(=O)(O)O,,-2.53% [at 11.4 µM] (inactive)
c1ccc(CN2CCCC3(CCNCC3)C2)cc1,inactive,
C[C@@H]1[C@@H]2Cc3ccc(O)cc3[C@@]1(C)CCN2CC1CC1,inactive,
CNCCc1cnc[nH]1,inactive,
CCOC(=O)C1Cc2c([nH]c3ccccc23)CN1 (stereo unspecified),1.58 µM (active),
C/C(=C\c1ccc(N(C)C)cc1)[N+](=O)[O-],14.1 µM (active),
CSC([N-]/N=C/c1cccc(C)n1)=[S]=[Cu].CS[C@H]([S-])[N-]/N=C/c1cccc(C)n1,0.2 µM (active),
O=C(O)/C=C(\CC(=O)O)C(=O)O,,-16.7% [at 11.4 µM] (inactive)
c1ccc(N2CC[C@@]3(CCCNC3)C2)cc1,inactive,
O=S1(=O)N(CCN2CC=C(c3c[nH]c4cc(F)ccc34)CC2)c2cccc3c2N1CCC3,6.31 µM (active),
Cc1ccc(S(=O)(=O)N[C@@H](CCCCN)C(=O)CCl)cc1,inactive,
CCCN1CCO[C@@H]2c3cc(O)ccc3OC[C@@H]21,10 µM (active),
CO[C@H]1[C@H](O)[C@H](O[C@@H]2[C@H](Oc3cccc4c(O)c5c(=O)oc6ccc(C)c7c(=O)oc(c34)c5c67)O[C@@H](C)[C@H](O)[C@H]2O)O[C@@H](C)[C@@H]1O,,22.4% [at 11.4 µM] (inactive)
C[C@@]12CC[C@@H]3[C@H](CCC4=CC(=O)CC[C@]43C)[C@@H]1CC[C@@H]2C(=O)COS(=O)(=O)c1ccc(Br)cc1,,-21.8% [at 11.4 µM] (inactive)
O=C(O)[C@H]1[C@H](C(=O)O)[C@H]2CC[C@@H]1O2,inactive,
CCCc1cc2c(n1Cc1cccc(Cl)c1)C(C)C1CN(C(=O)c3ccccc3)C(C)(C(=O)OC)C21 (stereo unspecified),15.8 µM (active),
COc1ccc(Cn2c(N)c(C(=O)NCc3ccco3)c3nc4ccccc4nc32)cc1,2.51 µM (active),
CCc1ccccc1NC(=S)NC1CC2CCC(C1)N2Cc1ccco1 (stereo unspecified),inactive,
C=C1[C@@H]2C[C@@]3([C@H]1O)[C@H]1C[C@@H]4[C@@]5(C)CC[C@H](O)[C@]4([C@H]1N(CC)C5)[C@H]3C[C@H]2O,inactive,

SMILES,AC50,"activity, negative = inhibition"
CN(C)CS/C(N)=N/[C@H](O)C(Cl)(Cl)Cl,,-3.05% [at 11.4 µM] (inactive)
C[N+]1(C)C2CC(OC(=O)C(CO)c3ccccc3)CC1[C@@H]1O[C@H]21 (stereo partly specified),inactive,
NCCCN1CCN(c2ccccc2)CC1,,2.32% [at 11.4 µM] (inactive)
C=Cn1ccnc1P(=S)(c1nccn1C=C)C1CCCCC1,3.55 µM (active),
NS(=O)(=O)c1ccc(-c2ccc([As](=O)(O)O)cc2)cc1,,24.2% [at 11.4 µM] (inactive)
N[C@@H](Cn1cc(I)c(=O)[nH]c1=O)C(=O)O,inactive,
CC(=Nc1c(C)n(C)n(-c2ccccc2)c1=O)c1c(O)n(Cc2ccccc2)c(=O)[nH]c1=O,inactive,
CNC[C@H](O)c1ccc(OC(=O)C(C)(C)C)c(OC(=O)C(C)(C)C)c1,inactive,
C[C@@]12CC[C@H]3[C@@H](CC=C4C[C@H](OS(=O)(=O)O)CC[C@]43C)[C@H]1CCC2=O,inactive,
O=C(Nc1ccc(Cl)cc1)Nc1nccs1,25.1 µM (active),
N[C@@]1(C(=O)O)CC[C@H](C(=O)O)C1,inactive,
CC(C)CN1CC2(CCN(C(=O)c3ccncc3)CC2)C1,inactive,
Cc1nc2ccccc2cc1C[N+]12CN3CN(CN(C3)C1)C2,,-23.7% [at 11.4 µM] (inactive)
O=C(c1cc(-c2ccccc2)nc2ccccc12)N1CCC2(CC1)OCCO2,10 µM (active),
COC(=O)[C@@H]1c2cc3c(c(O)c2[C@@H](O)C[C@]1(C)O)C(=O)c1c(O)cc2c(c1C3=O)O[C@H]1O[C@@]2(C)[C@@H](O)[C@H](N(C)C)[C@H]1O,,-43.8% [at 11.4 µM] (inactive)
CC(C)(C)NC[C@H](O)c1cc(Cl)c(N)c(Cl)c1,inactive,
O=C(NCP(=O)(O)O)c1cccnc1,,26.5% [at 11.4 µM] (inactive)
C[N+]1(C)C2CC[C@H]1CC(OC(=O)[C@@H](CO)c1ccccc1)C2 (stereo partly specified),,14.6% [at 11.4 µM] (inactive)
CC1=C(O)C(=O)[C@H]2O[C@@H]2C1=O,0.158 µM (active),
CC(=O)[C@@H]1CC[C@@H]2[C@@H]3CCC4=CC(=O)CC[C@@]4(C)[C@H]3CC[C@]21C,inactive,
CN(C)[C@H]1C(=O)C(C(N)=O)=C(O)[C@]2(O)C(=O)C3=C(O)c4c(O)cccc4[C@@](C)(O)[C@H]3C[C@@H]12,inactive,
Cc1ccc(C2CC(=O)C(C=NCCN3CCN(C(=O)Cc4ccccc4)CC3)=C(O)C2)cc1 (stereo unspecified),3.16 µM (active),
O=C1Nc2ccc(I)cc2/C1=C/c1cc(Br)c(O)c(Br)c1,inactive,
